Inhibition data for 61 compounds are collected here from PubChem BioAssay AID463195 (Sanford-Burnham Center for Chemical Genomics, 2010).

About 4,600 (1.4%) of roughly 330,000 compounds were called active. Only a selection was taken, and actives are over-represented in it overall. Values without a mark were called inactive.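 Rule for the calls: active = inhibition of 40% or more at the single tested concentration; inactive = the rest.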

The experiment in a line: growth inhibitors of isogenic TIM10 control yeast, primary screen, counter-screen for tim10-1 yeast inhibitor project, luminescence, uHTS (AID 463195).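 Note: wild-type TIM10 isogenic control strain grown at permissive 25 °C; 0% = DMSO yeast wells and 100% = minimal medium wells without yeast.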 The note with it: S. cerevisiae TIM10 strain growth, BacTiter-Glo luminescence, 24 h; at 10 µM; active compounds read high. For orientation: The purpose of a counterscreen is to sort out artefacts and off-target activity.
Usually inhibition stands for the change of the read-out against control, counted positive when it falls. Regarding `C/C(Cc1ccccc1)=N\NC(=O)CNC(=O)c1ccccc1Cl`, the inhibition was -5.47%. `O=C(N/N=C/c1cccc(OCc2ccccc2)c1)c1ccc(Br)o1`: the inhibition is 26.3%. As for `CC(C)c1ccc2c(c1)c(SC(C)(C)C)c(CC(C)(C)C(=O)O)n2Cc1ccc(Cl)cc1`, the inhibition is 3.33%. Consider `Cc1c(C(=O)OC(C)C)sc(NC(=O)c2cccnc2)c1C#N`, for which the inhibition was 6.36%. To `Fc1ccccc1/C=C1\CCCC2=C1Nc1ncnn1C2c1ccccc1F` (stereo unspecified) belongs 48.1% (active). To `O=C(COC(=O)c1ccc(Br)o1)NC12CC3CC(CC(C3)C1)C2` belongs 25.9%; to `O=C(COC(=O)c1ccccc1Br)Nc1nnc(-c2ccccc2)o1`, -0.697%. On to `COc1ccc(Cl)cc1NC(=O)CN(C)CC(=O)Nc1ccc2c(c1)OCO2`, for which the inhibition was -6.17%.

As for `O=C(NCc1ccccc1)C(c1ccco1)N(C(=O)c1csnn1)c1ccccc1F` (stereo unspecified), the inhibition was 5.22%.

For the compound `Cc1ccccc1OCC(=O)Nc1ccc2c(c1)ncn2C`, the inhibition was 2.51%.

Take `CC(=O)Nc1ccc(Nc2c([N+](=O)[O-])cc(S(C)(=O)=O)cc2[N+](=O)[O-])cc1`: the inhibition is -6.6%. To `Cc1ccc(-c2cn3cc(C)ccc3n2)cc1` belongs 65% (active); to `COC(=O)c1ccc(C2C3=C(Nc4nnnn42)c2ccccc2OC3)cc1` (stereo unspecified), 27.5%. For the compound `CC1CCN(Cc2nc3c(c(=O)n(C)c(=O)n3C)n2CCc2ccccc2)CC1`, the inhibition was 3.96%. Regarding `COc1cccc(CNC(C)C(=O)Nc2ccc(S(=O)(=O)N3CCCC3)cc2)c1` (stereo unspecified), the inhibition is 18.4%. As for `O=C(CNC(=O)c1ccccc1Br)NNC(=O)c1cccs1`, the inhibition is 3.43%. As to `S=C(NNC(=S)NC1CC2C=CC1C2)NC1CC2C=CC1C2` (stereo unspecified), the inhibition is 11.5%.

`NC(=O)C(Cc1ccccc1)NC(=O)C12CC3CC(CC(C3)C1)C2` (stereo unspecified): the inhibition is 16.3%. Regarding `O=C(CCC(=O)N1CCN(S(=O)(=O)c2ccccc2)CC1)NC1CCCc2ccccc21` (stereo unspecified), the inhibition was 8.6%. Then `O=C(NCCN1C(=O)S/C(=C\c2cccnc2)C1=O)c1ccc(S(=O)(=O)N2CCCC2)cc1`, with 2.86%; and `O=C(NCc1ccco1)c1cc2sccc2n1Cc1ccc(F)cc1`, with 46.4% (active). Turning to `Cc1ccc(C(=O)/C=C/c2c(C)nn(-c3ccccc3)c2Cl)cc1`, the inhibition was 29.3%. On to `Cc1cccc(/C(N)=N/OC(=O)c2ccccc2Cl)c1`, for which the inhibition was 71.3% (active). Turning to `COC(=O)c1ccc(CNC(=O)c2ccc(S(=O)(=O)N3CCCCCC3)cc2)cc1`, the inhibition was -4.47%. As to `Cc1cccc(C)c1NC(=O)CCCSc1nnc(-c2ccco2)n1-c1ccccc1`, the inhibition is 7.48%. With `Cc1nc(NNC(=O)c2ccccc2)cc(-c2ccccc2)n1`, the inhibition is 10.7%. To `Cc1c(/C=N\NC(=O)c2cc3ccccc3o2)c2ccccc2n1C` belongs 8.19%; to `OCC1(Cc2ccccc2C(F)(F)F)CCN(Cc2cccc3cnccc23)CC1`, -41.2%. On to `Cc1ccc2c(N)c(C(=O)c3ccccc3)sc2n1`, for which the inhibition is 36.2%.

On to `COc1ccccc1N1CCN(C(=O)C2Cc3ccccc3CN2C(=O)c2ccco2)CC1` (stereo unspecified), for which the inhibition is 22%. Turning to `Cc1nc(-c2ccc(Cl)cc2)sc1C(=O)CBr`, the inhibition was 51.9% (active). On to `O=C(CN1CCN(c2nc(-c3ccccc3)cs2)CC1)NCc1ccc2c(c1)OCO2`, for which the inhibition was 18.3%. To `O=C(Nc1ccncc1)Nc1ccc(F)cc1` belongs -4.69%; to `Cc1cc(C)cc(NC(=O)Cn2cnc3c(nnn3Cc3ccc(F)cc3)c2=O)c1`, -9.34%; to `Cc1cc(C)cc(NS(=O)(=O)Cc2ccccc2)c1`, -1.77%.

Regarding `COc1cccc(C(C(=O)NC2CCCC2)N(C(=O)c2ccco2)c2cccc(C(C)=O)c2)c1OC` (stereo unspecified), the inhibition is 11.8%.

Turning to `Cc1ccc(/C=C/C(=O)OCC(=O)NCc2ccc(Cl)cc2)o1`, the inhibition is -3.46%.

`CSCCC(NC(=O)c1ccccc1)C(=O)N1CCCCCCC1` (stereo unspecified): the inhibition is 2.09%.

With `COc1ccc(C(=O)O/N=C(\N)Cc2ccc(Cl)cc2Cl)cc1OC`, the inhibition was 85.8% (active).

Regarding `CC(=NCc1ccco1)c1c(C(F)(F)F)[nH]n(-c2nc3ccccc3s2)c1=O`, the inhibition was 50.6% (active).

For the compound `COc1cccc(OCC(O)CNC(=O)c2oc3c(C)c(C)ccc3c2C)c1` (stereo unspecified), the inhibition was -2.72%. Then `Cc1cc(C)c2nc(-c3cccnc3)cc(C(=O)Nc3ccc(S(=O)(=O)Nc4onc(C)c4C)cc3)c2c1`, with -10%. In the case of `CCCCC1(C(=O)OCC)NC(c2ccc(O)cc2)C2C(=O)N(c3ccccc3)C(=O)C21` (stereo unspecified), the inhibition is 58.8% (active).

As for `O=C(O)CSc1ccc(S(=O)(=O)N2CCCC2)cn1`, the inhibition was 8.26%. Then `FC(F)(F)c1cccc(NC(=S)Nc2cccc(Cl)c2)c1`, with 50.8% (active); and `O=C(c1snnc1-c1ccccc1)N1CCOCC1`, with 15.4%. To `COc1ccc(Cc2nnc(N/N=C/c3ccccc3O)[nH]c2=O)cc1OC` belongs 9.37%; to `COc1ccccc1CNC(=O)COc1ccc(C)nc1[N+](=O)[O-]`, 9.85%; to `COc1ccc(NC(=S)NCC2CCN(c3ccc(OC)cc3)C2)cc1` (stereo unspecified), 48% (active). As for `COC1=C(N2CCOCC2)C(=O)c2ccccc2C1=O`, the inhibition was -3.21%. To `c1ccc2c(NCC3CCCO3)nc(-c3ccncc3)nc2c1` (stereo unspecified) belongs 19.5%; to `C[C@]12CC[C@H](O)CC1=CCC1C2CC[C@@]2(C)C1CC[C@@H]2NC(=O)CCC(=O)O` (stereo partly specified), -2.58%. Then `COc1ccccc1/C=C/C(=O)NC1CC2CCC1C2` (stereo unspecified), with 18.9%; and `N/C(=N\OC(=O)CCc1ccccc1)c1cccnc1`, with -2.8%; and `COc1ccc(NC(=O)C/C(C)=N/NC(=O)c2cnccn2)cc1Cl`, with 3.17%. Then `CCCOCC(O)CC(CC)C(=O)NNC(=S)Nc1ccccc1` (stereo unspecified), with 7.95%; and `CN1C(=O)c2ccc(C(=O)Nc3ccc(Br)cn3)cc2C1=O`, with 3.52%.

Regarding `CC(C)(C)C(=O)c1cnc(Nc2ccccc2)s1`, the inhibition is 45.4% (active).

As for `CN(c1cccc(NC(=O)c2ccc(CN3CCc4ccccc4C3)cc2)c1)S(C)(=O)=O`, the inhibition was -4.01%. For the compound `COC(=O)c1sccc1NS(=O)(=O)c1ccc(F)cc1F`, the inhibition was 48.3% (active). `COC(=O)c1cc(=O)n(-c2c(Cl)cc(C(F)(F)F)cc2Cl)[nH]1`: the inhibition is -4.96%.
